From the supplement of paper PMC6555819 come the findings set out here.

The test relates to VDR:RXRa (NR concentration 270 nM, RXRa partner concentration 90 nM). Briefly: PBM binding z-score (relative to random genomic background probes); higher = stronger binding; sequences stand for … in GC…GCGATTGACAGCGTAGAATGAAGG
The method, then:
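Protein-binding microarray (Agilent 4x180K custom design, double-stranded 60-nt probes: 5' GC cap, 34-nt variable region, 24-nt constant primer region; full probe sequence given). Purified or IVT nuclear receptor:RXRα heterodimers (3:1 NR:RXRα, mostly 270:90 nM) or homodimers were incubated for 1 h in PBS with 2% milk and no ligand, then detected with Alexa488 antibodies. Fluorescence from o1-orientation probes (~5 replicates averaged) was converted to z-scores against 500 random hg19 background probes. Variable regions are seed direct-repeat (DR0–DR5) sites, all their single-nucleotide variants and half-site ablations.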
In turn, AGTCAACGTTCATCTAGGTAACGTAAGATATGCT came in with a PBM binding z-score of -0.0927.
As to CTACCTAGGTGAACAAGGTCGTTGATTACTATTC, the PBM binding z-score was 5.37.
To CGAACTAGTTCATCCAGGACAGTGAATACATTGA belongs 2.23; to CCTTACGGGTCACTGACACGTTATAGCATTTGGA, 3.23; to ATATGTAGGTTGAGGGTCATTCAGGTTGGTTCGC, 4.78.
On to TCATATAGGTAAAACGTGAAAGTCGGTGTGGTAA, for which the PBM binding z-score turned out to be 0.783.
GCTAGCAGGCCATTTGGGTAACTCAATGACGGGC gave a PBM binding z-score of -0.713.
To CGTTACGGGTCACTGACAGGTTATAGCATTTGGA belongs 3.87.
Sequence AGAACGAGGGCAATGAGTTGAAAGCACGGGTGGC displayed a PBM binding z-score of 5.39.
For AGGCAAAGTTCACTAGGTAACGTAAGATTCAGCT, the PBM binding z-score turned out to be 3.88.
TCTAGTTGGTCACGGATGTCACACACGACGGGTA yielded a PBM binding z-score of 1.18.
AGAATGACGTTATTAAGATCAGGGAATTGCGGTC registered a PBM binding z-score of -0.00436.
To GTACCAAGGTGAATAGGTCGTTGAGGAGTAGGCG belongs 0.845; to TGTCAAAGTTCAAAGGTAACGTTAGTATCCACAC, 4.9; to TAATATAGGTAAAGGTGAAAGTCGAACGATATGA, 1.
On to TTACCAAGGTGAAAGGTCGTTAATGCACGCCTTG, for which the PBM binding z-score came to 2.95.
To ATCGAAAGGTCGATGGTGAGTATACCCACCCGAA belongs 1.78; to TCTAGTTGGTCACGGAGGTGACACACGACGGGTA, 1.59.
To TCTAGCAGGCCAGAGGGCCACTCAAGAGGTACGG belongs -0.505; to ACTATTAGTTGAGACGAGGGTAACCGATAGGTTG, 0.26; to TTACCCAGGTGAAAGGTCGTTGATGCACGCCTTG, 3.08.
With TCTATTAGTTGGAGGGCAACCGACGAGTCCGTTT, the PBM binding z-score was found to be 1.27.
Next, ATCGAAAGGTCGAGGTGAGGATAGAGAAAGGGAA: 2.63; CCTACTGGGCCACAAAGGTCATTGATGCCGATAA: 5.28.
With CCTACAGGGCCATCAGGTCATTGATATCAACGTT, the PBM binding z-score turned out to be 2.48.
To CAAACTAGGTCACGAAAGGTCAAAGTCGAATGAC belongs 6.91.
Turning to TCGAGTAGGTTGGGGGCATTCAGAATGGCGTCGA, the PBM binding z-score worked out at 2.65.
As for CCGACTGGGGCAGAAGGGTTACCATACCATCCGG, the PBM binding z-score turned out to be 0.121.
Next, TGTATGAGGTTATAAGATCAGGGAACGTTGCAAA: 1.26.
To ACTATTAGTTGACTCAGGGCAACCGATACGACGC belongs 0.825; to CTCGAAAGGTCCGTTGAGGTGAGTATACGGATAA, 0.243; to TTACCAAGGTGAGGTGAGGTCGTTGATCCAACTC, 4.3.
Next, ACTAGTTGGTCAGCTGAAGTCACACACAATTCGG: -0.103; GCTATTAATTGAAAGGGCAACCGAATGATTCTCG: 0.257; CGTCAAAGTTCTACTAAGGTAACGTAAAGCACGC: 0.34.
Regarding CGTCCAAGGTCAATGCTAGGGCAGTGAAAGCATT, the PBM binding z-score turned out to be 3.92.
GCATATCGGTAATACAAGGTGAAAGTCCGATTGT: the PBM binding z-score is 0.0318.
Next, ATCTCTTGGTAAAGTTCAGTGAAAGATCGATAGA: 1.6.
To GCATATATGTAATACAAGGTGAAAGTCCGATTGT belongs 0.278; to ATCGAAAGGTAGAAGGTGAGTATACCCACCCGAA, -0.0163.
